15 molecules from PubChem BioAssay can be followed below.

SMILES strings stand for the structures. Active and inactive are the calls of the source.

For experiment [1], the system named is Plasmodium falciparum Sir2 (PF13_0152, Sir2A). The experiment is described as follows: pfSir2 binders on small-molecule microarrays, primary screen, biochemical, small-molecule microarray, 635 nm fluorescence (AID 1098).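 Further: score merges spot fluorescence intensity with its signal-to-noise ratio.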 The conditions noted are these: small-molecule microarray binding, fluorescence 635 nm; higher = more signal.
Experiment [2] can be described thus: small-molecule microarray binders of probe aDKK1, primary screen, biochemical, biotinylated probe, 635/667 nm fluorescence (AID 1099).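 Further: score merges 667nm spot fluorescence with signal to noise across triplicate slides; reference of the scale not given here.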 The conditions noted are these: higher = more signal.
Experiment [3] is described as follows: small-molecule microarray binders of probe aCHRDL2, primary screen, biochemical, biotinylated probe, 635/667 nm fluorescence (AID 1100). The note with it: higher = more signal.
A short description of experiment [4]: splicing luciferase reporter signal modulators, primary screen, spliceosome inhibition project, cell-based, HEK293, splice +/- reporter (AID 1101).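 Further: HEK293 cells carrying a splicing-competent luciferase reporter gene; test concentration not given here.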 The note with it: luminescence, 24 h, higher = more signal, called active from +8 up or from −8 down.
Experiment [5] has as its target Fibroblast growth factor 10 (Homo sapiens) (UniProt O15520). The experiment is described as follows: FGF10 binders on small-molecule microarrays, primary screen, biochemical, small-molecule microarray, 635 nm fluorescence (AID 1102). The note with it: FGF10 binding, fluorescence 635 nm, higher = more signal.
The subject of experiment [6] is glycogen synthase kinase-3 (GSK3A per assay name; protocol says GSK3B). The experiment is described as follows: GSK3 binders on small-molecule microarrays, primary screen, biochemical, small-molecule microarray, 635 nm fluorescence, GSK3A (AID 1103). Further: the record names both GSK3A and GSK3B. The note with it: small-molecule microarray binding, fluorescence 635 nm; higher = more signal.
For experiment [7], the target named is Epidermal growth factor receptor (Homo sapiens) (UniProt P00533). The experiment is described as follows: EGFR binders on small-molecule microarrays, primary screen, biochemical, small-molecule microarray, 635 nm fluorescence (AID 1104).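 Further: score merges 667 nm emission intensity with spot signal to noise over triplicate slides.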 The note with it: EGFR binding, higher = more signal.
Sequence of Epidermal growth factor receptor (Homo sapiens) (P00533 whole entry, looked up): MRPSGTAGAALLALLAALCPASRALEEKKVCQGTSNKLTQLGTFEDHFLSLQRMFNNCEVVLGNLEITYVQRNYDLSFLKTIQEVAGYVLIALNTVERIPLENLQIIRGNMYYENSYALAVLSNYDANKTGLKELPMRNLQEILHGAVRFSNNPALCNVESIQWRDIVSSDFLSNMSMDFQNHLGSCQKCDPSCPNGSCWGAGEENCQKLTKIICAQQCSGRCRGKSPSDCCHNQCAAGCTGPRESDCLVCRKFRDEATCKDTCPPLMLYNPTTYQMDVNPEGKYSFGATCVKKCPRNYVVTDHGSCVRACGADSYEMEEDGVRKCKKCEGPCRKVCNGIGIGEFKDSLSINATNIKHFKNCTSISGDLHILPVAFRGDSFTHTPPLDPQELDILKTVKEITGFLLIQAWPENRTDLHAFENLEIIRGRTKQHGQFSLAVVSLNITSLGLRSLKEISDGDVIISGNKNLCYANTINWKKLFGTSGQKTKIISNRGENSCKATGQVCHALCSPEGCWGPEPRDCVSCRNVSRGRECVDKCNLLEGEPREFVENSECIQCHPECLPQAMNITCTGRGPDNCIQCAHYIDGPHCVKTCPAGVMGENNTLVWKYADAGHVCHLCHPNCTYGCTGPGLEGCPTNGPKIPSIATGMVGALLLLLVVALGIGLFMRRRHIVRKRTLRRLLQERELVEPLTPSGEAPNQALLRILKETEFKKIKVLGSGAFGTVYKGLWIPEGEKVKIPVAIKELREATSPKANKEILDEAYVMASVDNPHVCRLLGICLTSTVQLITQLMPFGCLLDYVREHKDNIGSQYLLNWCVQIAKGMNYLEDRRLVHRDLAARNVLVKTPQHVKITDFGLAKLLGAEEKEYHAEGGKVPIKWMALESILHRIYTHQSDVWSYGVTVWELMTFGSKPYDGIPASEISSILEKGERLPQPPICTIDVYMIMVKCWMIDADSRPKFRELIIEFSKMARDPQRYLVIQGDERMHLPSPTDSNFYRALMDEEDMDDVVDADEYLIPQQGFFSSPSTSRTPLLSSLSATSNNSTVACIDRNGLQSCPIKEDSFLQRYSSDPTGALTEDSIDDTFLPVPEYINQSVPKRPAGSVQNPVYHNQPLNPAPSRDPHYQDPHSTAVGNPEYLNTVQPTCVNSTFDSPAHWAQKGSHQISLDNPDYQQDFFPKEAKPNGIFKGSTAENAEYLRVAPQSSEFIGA
Experiment [8] deals with Follistatin-related protein 3 (Homo sapiens) (UniProt O95633). The experiment is described as follows: FSTL3 binders on small-molecule microarrays, primary screen, biochemical, small-molecule microarray, 635 nm fluorescence (AID 1105).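 Further: score merges emission near 667 nm and signal to noise per printed spot across three slides.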 The note with it: FSTL3 binding, higher = more signal.
Sequence of Follistatin-related protein 3 (Homo sapiens) (O95633 whole entry, looked up): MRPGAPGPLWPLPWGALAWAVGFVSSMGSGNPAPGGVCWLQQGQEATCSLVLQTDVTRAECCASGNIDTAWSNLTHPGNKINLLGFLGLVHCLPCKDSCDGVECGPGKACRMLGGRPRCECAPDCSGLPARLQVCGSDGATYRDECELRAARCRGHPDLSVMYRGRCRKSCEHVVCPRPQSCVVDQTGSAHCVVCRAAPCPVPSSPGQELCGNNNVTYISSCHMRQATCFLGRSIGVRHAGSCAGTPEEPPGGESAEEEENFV
The target of experiment [9] is Dickkopf-related protein 1 (Homo sapiens) (UniProt O94907). The experiment is described as follows: DKK1 binders on small-molecule microarrays, primary screen, biochemical, small-molecule microarray, 635 nm fluorescence scan (AID 1106).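 Further: score merges emission near 667 nm with signal to noise over three replicate slides.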 The note with it: DKK1 binding, higher = more signal.
Sequence of Dickkopf-related protein 1 (Homo sapiens) (O94907 whole entry, looked up): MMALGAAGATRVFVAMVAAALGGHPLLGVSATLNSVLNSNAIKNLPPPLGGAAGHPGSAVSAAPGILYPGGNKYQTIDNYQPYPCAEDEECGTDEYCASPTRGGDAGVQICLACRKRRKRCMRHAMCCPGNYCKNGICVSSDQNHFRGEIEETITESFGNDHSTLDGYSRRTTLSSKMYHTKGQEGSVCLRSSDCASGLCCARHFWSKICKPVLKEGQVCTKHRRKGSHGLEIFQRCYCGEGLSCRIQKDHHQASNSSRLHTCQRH
For experiment [10], the system named is Inhibin beta A chain (activin A). The experiment is described as follows: INHBA (activin A) binders on microarrays, primary screen, biochemical, small-molecule microarray, 635 nm fluorescence scan (AID 1107).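 Further: mouse activin A protein probed at 4.33 µg/mL on printed slides; score merges bound-protein fluorescence near 667 nm with spot signal-to-noise.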 The note with it: small-molecule microarray binding, higher = more signal.

Sequence of Fibroblast growth factor 10 (Homo sapiens) (O15520 whole entry, looked up): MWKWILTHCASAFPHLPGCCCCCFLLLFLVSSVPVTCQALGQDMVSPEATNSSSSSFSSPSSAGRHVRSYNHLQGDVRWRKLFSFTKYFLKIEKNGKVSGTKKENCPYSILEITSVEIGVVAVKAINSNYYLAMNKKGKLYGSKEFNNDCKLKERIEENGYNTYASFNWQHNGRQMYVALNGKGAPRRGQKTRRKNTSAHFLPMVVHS

Regarding `COC(=O)[C@@]1(Cc2ccc(OC)cc2)[C@H]2c3cc(C(=O)N4CCCC4)n(CCF)c3C[C@H]2CN1C(=O)c1ccccc1`, the composite z-score came to 1.05 in experiment [1]; 2.71 in experiment [2]; 1.56 in experiment [3]; 1.35 in experiment [5]; 0.383 in [6]; 1.46 in [7]. Moreover, the results for the composite z-score in experiment [8], in [9] and in experiment [10] were 0.942, -0.226 and 0.823, respectively. In [4], the z-score was -2.55 (inactive).

As for `C=CCNC(=O)[C@H]1[C@@H]2C(=O)O[C@@H](c3ccccc3)[C@@H](c3ccccc3)N2[C@@H](c2ccc(OCCO)cc2)[C@]12C(=O)N(C(=O)OCCOC)c1ccc(C#CC3=CCCCC3)cc12`, the composite z-score is 1.39 in [1]; 0.0825 in [2]; -0.0093 in experiment [3]; 1.17 in [5]; 1.31 in experiment [6]; 0.475 in [7]. The composite z-score was 1.11 in [8], 0.522 in experiment [9] and 0.373 in experiment [10]. Also, in [4], the z-score was -1.98 (inactive).

In the case of `CO[C@H]1O[C@H](CO)[C@@H](OC(=O)c2ccc(Br)cc2)[C@@H]2OC(=O)[C@H](Cc3cccc(Br)c3)C/C=C/C[C@@H](Cc3cccc(Br)c3)C(=O)O[C@@H]12`, the composite z-score in [1] was found to be 0.418; in experiment [2], 0.649; in [3] it was 0.78; in experiment [5], 1.04; in experiment [6], 0.559; in experiment [7] it was 0.194. Further, the composite z-score in [8] was 0.914; in [9], 0.189; in experiment [10], 0.602. Moreover, in experiment [4], the z-score was 0.0118 (inactive).

Regarding `CC(C)C[C@@H]1NC(=O)[C@@]23C(=O)N[C@@H](Cc4ccccc4)C2[C@H](C)[C@@]2(C)O[C@H]2C3/C=C/C/C=C\CNC(=O)[C@@H]2CCCN2C1=O` (stereo not given in full), the composite z-score in experiment [1] is 0.324; in experiment [2], -0.277; in experiment [3], -0.719; in experiment [5], 0.0165; in [6], -0.623; in experiment [7], 0.0731. For the same molecule, the composite z-score amounted to 0.361 in experiment [8], 0.534 in [9] and 1.42 in [10]. The z-score in experiment [4] is -0.358 (inactive).

With `O=C1C2C=CC(C(O)c3ccccn3)N(Nc3ccccc3)C2C(=O)N1c1ccccc1` (stereo not given), the composite z-score was 0.687 in experiment [1]; 0.264 in [2]; 0.5 in [3]; -0.191 in experiment [5]; -0.326 in experiment [6]; -0.441 in experiment [7]. Also, the composite z-score was -0.656 in [8], -0.341 in [9] and 0.826 in experiment [10]. Moreover, in experiment [4], the z-score was 0.383 (inactive).

As to `COc1ccc([Si](C)(C)[C@@H]2[C@@H](CCO)O[C@]3(C(=O)N(Cc4cccc(N5C(=O)COc6ccccc65)c4)c4ccccc43)[C@H]2C)cc1`, the composite z-score is 1.35 in experiment [1]; 0.0985 in experiment [2]; 0.298 in experiment [3]; 0.247 in experiment [5]; -0.233 in [6]; -0.0851 in experiment [7]. For the same molecule, the composite z-score is -0.225 in experiment [8], -0.466 in experiment [9] and -0.496 in experiment [10]. Moreover, the z-score in experiment [4] was -1.54 (inactive).

In the case of `C=CCOC(=O)[C@@H]1[C@H]2C(=O)O[C@H](c3ccccc3)[C@H](c3ccccc3)N2[C@H](c2ccc(OCCOC(=O)[C@H]3C[C@H]4C(=O)N[C@@H](Cc5ccccc5)C(=O)N4[C@H]3c3cccc(OCCO)c3)cc2)[C@@]12C(=O)Nc1ccc(I)cc12`, the composite z-score is 0.921 in experiment [1]; 0.141 in experiment [2]; -0.0432 in experiment [3]; 1.24 in experiment [5]; 1.32 in [6]; 1.01 in experiment [7]. Also, the composite z-score in experiment [8] was 1.14; in experiment [9], 1.13; in experiment [10], 0.967. In addition, in [4], the z-score was -0.316 (inactive).

Take `O=C(C=C(CC(O)c1cccc(Cl)c1)OCCF)OCCF` (stereo not given): the composite z-score in experiment [1] is 1.87; in [2] it was 0.558; in experiment [3] it was 0.913; in [5], -0.357; in experiment [6] it was -0.571; in experiment [7], -0.737. For the same molecule, the composite z-score in experiment [8] was -0.863; in experiment [9], -0.735; in [10], 1.31. Further, the z-score in [4] is -0.985 (inactive).

`CC(C)NC(=O)[C@@H]1c2ccccc2C(=O)N(Cc2cc(C(F)(F)F)cc(C(F)(F)F)c2)[C@H]1c1ccc(CO)cc1`: the composite z-score was 0.46 in [1]; 0.178 in experiment [2]; 0.226 in experiment [3]; 0.312 in [5]; 0.811 in [6]; -0.0125 in experiment [7]. Further, the figures for the composite z-score in experiment [8], in [9] and in experiment [10] were 0.504, 0.307 and 0.325, respectively. In experiment [4], the z-score was 0.0833 (inactive).

For the molecule `CCCNC(=O)[C@@]1(Sc2ccc(C)cc2)CC(=O)N(Cc2ccccc2)[C@@H]1c1ccc(CO)cc1I`, the composite z-score in [1] came out at 0.523; in experiment [2] it was 0.806; in experiment [3] it was 0.484; in experiment [5] it was 0.559; in [6], 0.108; in experiment [7], 0.183. Moreover, the composite z-score was 0.942 in experiment [8], 0.353 in experiment [9] and 1.47 in experiment [10]. Further, the z-score in experiment [4] is -0.494 (inactive).

Turning to `CC(C)c1ccc(NN2C(C(O)c3cccs3)C=CC3C(=O)N(c4ccccc4)C(=O)C32)cc1` (stereo not given), the composite z-score amounted to 1.02 in experiment [1]; 0.0558 in experiment [2]; 0.928 in experiment [3]; 0.461 in experiment [5]; 1.31 in experiment [6]; 0.156 in experiment [7]. The composite z-score in experiment [8] is 1.21; in experiment [9] it was -0.054; in experiment [10], 0.975. In addition, the z-score in experiment [4] is 0.356 (inactive).

Regarding `COC(=O)c1c(CC[C@@H](CO)NC(=O)N[C@@H](C)Cn2cc(C3(O)CCCC3)nn2)oc(C(C)=O)c1C(=O)OC`, the composite z-score is 0.513 in [1]; -0.196 in [2]; -0.206 in [3]; 0.308 in experiment [5]; -0.161 in [6]; 0.0477 in [7]. In addition, the results for the composite z-score in experiment [8], in experiment [9] and in [10] were 0.104, -0.217 and -0.338, respectively. Also, in experiment [4], the z-score is -1.45 (inactive).

Turning to `CCOC(=O)C1=CC[C@@H](c2ccc(N(CC)CC)cc2)N(S(=O)(=O)c2ccc(C)cc2)[C@H]1c1ccc([N+](=O)[O-])cc1`, the composite z-score in [1] was 0.468; in experiment [2] it was 0.592; in experiment [3] it was 1.33; in [5], -0.69; in experiment [6], -1.04; in [7], -1.17. Also, the figures for the composite z-score in [8], in experiment [9] and in experiment [10] were -0.966, -1.59 and 1.04, respectively. In experiment [4], the z-score is -1.26 (inactive).

Consider `COC(=O)[C@]1(Cc2ccccc2CN=[N+]=[N-])N=C(c2ccc(OCCCO)cc2)O[C@@H]1c1ccccc1CN=[N+]=[N-]`, for which the composite z-score in experiment [1] is 1.14; in experiment [2], -0.188; in [3] it was 0.835; in [5], 0.468; in experiment [6], 0.419; in experiment [7], -0.267. Further, the composite z-score in experiment [8] was -0.302; in experiment [9] it was 0.127; in experiment [10] it was 0.721. Besides, in [4], the z-score is -0.613 (inactive).

For `COC(=O)[C@@]1(Cc2ccccc2)[C@H]2c3cc(C(=O)N(C)C)n(Cc4ccccn4)c3C[C@H]2CN1C(=O)c1ccccc1`, the composite z-score in experiment [1] was 1.57; in experiment [2], 1.44; in experiment [3], 1.37; in experiment [5], 0.548; in experiment [6], 0.225; in [7] it was -0.805. In addition, the composite z-score in experiment [8] was 0.155; in [9], -1.09; in experiment [10], 0.46. For the same molecule, in experiment [4], the z-score is -1.58 (inactive).
